From PubChem BioAssay come the findings set out here.

Where “and” joins values, the source holds several entries; their conditions need not be identical. Identical values can stand only once. Calls of active or inactive are those of the source.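 The calls were made as follows, unless noted: active = compounds whose cell count with miR-34 switched on is under 0.7 times the count with it off; inactive = the rest.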

Experiment [1] is described as follows: Wnt pathway potentiators raising nuclear beta-catenin – imaging, WNT3A-conditioned medium, mouse C2C12, NPC library, primary screen (AID 1117326; in the data active = nuclear beta-catenin stimulation mostly above about 4.2%, no sharp cut-off; inactive = mostly below about 10%). Conditions: stronger effect = higher value.
A short description of experiment [2]: stimulators of insulin release from INS-1E, primary screen, cell-based, 5 mM glucose, NPC library (AID 1117329;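 active = compound raises insulin release from rat beta cells at 5 mM glucose, no numeric limit stated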). As to conditions: rat INS-1E insulin secretion, at 10 µM, stronger effect = higher value.
The nature of experiment [3]: growth inhibition of GSK3B-pretreated HCT116 cells – cell-based, CellTiter-Glo, 0.2 to 20 µM (AID 1117336;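 active = compounds lowering colon cancer cell viability after pretreatment blocking the GSK3B kinase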). As to conditions: HCT116 viability after GSK3B inhibitor, at 20 µM, stronger effect = higher value. For orientation: In ATP-based viability assays light output follows the ATP content of the culture.
The nature of experiment [4]: inhibition of endothelial tube formation, primary screen, imaging, VEGF stimulated, CD31 staining, tube area, NPC library (AID 1117340;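 active = compound that reduces growth-factor-driven endothelial tube area in a mixed cell culture, no cutoff stated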). Conditions: VEGF-stimulated ADSC/ECFC co-culture, at 10 µM, stronger effect = higher value.
Experiment [5] can be described thus: GLP1 release stimulators, primary, NCI-H716, NPC library (AID 1117341;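 active = compound raises GLP1 secretion from the human gut endocrine cells, with no numeric limit stated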). Conditions: NCI-H716 cells, at 10 µM, stronger effect = higher value.
Experiment [6] is described as follows: HCT116 colon cancer cell growth inhibition, primary screen, CellTiter-Glo luminescence, NPC library (AID 1117342;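 active = compounds that lower survival of HCT116 colon cancer cells in the luminescence readout, no numeric limit stated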). Conditions: at 20 µM (top of the series).
Experiment [7] in a line: reduced SW480 viability measured with CellTiter-Glo, NPC library, primary (AID 1117343;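 active = compounds that lower viability of the colon cancer cells in the luminescence readout, with no numeric limit stated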). As to conditions: CellTiter-Glo luminescence; at 20 µM (top of the series).
The nature of experiment [8]: NPC library primary testing for decreased DLD-1 cell viability via CellTiter-Glo (AID 1117346;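 active = compounds that lower survival of DLD-1 colon cancer cells in the luminescence readout, no cutoff given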). Conditions: DLD-1 viability, CellTiter-Glo luminescence; at 20 µM (top of the series).
The nature of experiment [9]: viability loss with induced miR-34 in A549 – imaging, A549 dox-inducible miR-34, nuclei and caspase counts, primary screen (AID 1347080). Conditions: A549 miR-34 inducible, Hoechst nuclei count, 48 h.
Experiment [10] in a line: galactose survival enhancers in mitochondrial complex I cybrids – cell-based, galactose medium, ATP luminescence, primary screen (AID 1645843;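 active = z-score of at least 1.8 in each of two replicates, scored against plate mean and spread of sample wells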;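 also: positive z means more ATP and so rescue of galactose-driven cybrid death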). As to conditions: complex I mutant cybrid cells, 72 h, stronger effect = higher value.
A short description of experiment [11]: compounds altering viability of human ES cells (AID 493140; call rule not given here;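 also: cells exposed to compounds for four days before counting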). Conditions: human embryonic stem cell survival screen; stronger effect = higher value.
Experiment [12] in a line: P. berghei load reduction in hepatocytes – cell-based, HepG2, luciferase luminescence, HepG2 viability, primary screen (AID 624349; in the data active = parasite load remaining mostly below about 12%, no sharp cut-off; inactive = mostly above about 10%;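 also: 100% = mean of DMSO negative control wells on the same plate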). As to conditions: P. berghei liver stage in HepG2, luciferase luminescence, concentration not given here; parasite load remaining: stronger effect = lower value; viability: measured here: HepG2 viability without parasites.
Experiment [13] in a line: EMT-state selective cytotoxicity in co-culture – imaging, PC-3E GFP, TEM4-18 mCherry, primary screen (AID 1345086;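 active = compounds killing one labelled cell type while sparing the other, by normalised counts and ratio limits, not self-fluorescent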;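 as to all read-outs here: cells exposed to compound for 72 h before imaging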;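 as to red/green cell ratio (normalised): normalised mesenchymal count divided by normalised epithelial count so high means epithelial killing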). As to conditions: PC-3E GFP / TEM4-18 mCherry co-culture, imaging cell counts, at 1 µM; for red/green cell ratio (normalised): actives lie on both sides.
Experiment [14] can be described thus: MELAS cybrid and Rieske KO viability enhancers – cell-based, MELAS cybrids, Rieske KO mouse fibroblasts, CellTiter-Glo, primary screen (AID 1508586;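 active = mean z-score across replicates of 1.96 or higher in either the MELAS or the Rieske mutant cell line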;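 also: z relative to plate mean and SD of compound and empty wells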). Conditions: low glucose.
Experiment [15] deals with NAD(+) hydrolase SARM1 (Homo sapiens) (UniProt Q6SZW1). Kind of experiment: blocking NAD cleavage by SARM1 SAM-TIR – cell lysate, NAD-Glo luminescence (AID 1508614;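 active = compound whose remaining NAD level is above about 45 nM, limit read from the data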;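 also: higher remaining NAD means stronger inhibition of SARM1 NADase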). As to conditions: SAM-TIR HEK293T lysate NADase, at 1 µM, stronger effect = higher value.
Experiment [16] has as its system Hepatitis C virus NS3 helicase. Kind of experiment: blockers of NS3h binding to ssDNA – biochemical, fluorescence polarization, LOPAC1280 library, primary screen (AID 687035; in the data active = inhibition above about 37%). As to conditions: Purified HCV NS3 helicase, Cy5-dT15 ssDNA binding fluorescence polarization; stronger effect = higher value; concentration not given here. A general note: Fluorescence polarisation rises when a labelled molecule tumbles more slowly, as on binding a larger partner.

The nature of experiment [17]: compounds altering Cy5-DNA-NS3h complex signal – biochemical, LOPAC1280, artefact control for HCV NS3 helicase inhibitor project (AID 687037; call rule not given here). As to conditions: Cy5-DNA-NS3h complex fluorescence interference counterscreen. In general terms: Counterscreens check selectivity or assay interference.
In experiment [18] the test system is Aerobactin synthetase IucA (Klebsiella pneumoniae, hypervirulent). Kind of experiment: biochemical IucA inhibition screen of LOPAC library by absorbance (AID 1346212; call rule not given here;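 also: 100% = no compound wells and 0% = no enzyme wells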). As to conditions: IucA enzyme assay, absorbance (OD) readout; stronger effect = lower value;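 tested at 8 µM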.
[19] abbreviates: measured here: relative caspase fold change +Dox/-Dox.
Where [20] appears, read: measured here: total cells with miR-34 induction, stronger effect = lower value.
The mark [21] stands for this setting: measured here: total cells without miR-34 induction.
[22] abbreviates: measured here: epithelial PC-3E GFP cell survival.
Setting [23] is: measured here: mesenchymal TEM4-18 mCherry cell survival.
Where [24] appears, read: MELAS cybrid survival, CellTiter-Glo 48 h, stronger effect = higher value.
Where [25] appears, read: Rieske KO mouse fibroblast survival, CellTiter-Glo 72 h.

Sequence of NAD(+) hydrolase SARM1 (Homo sapiens) (Q6SZW1 whole entry, looked up): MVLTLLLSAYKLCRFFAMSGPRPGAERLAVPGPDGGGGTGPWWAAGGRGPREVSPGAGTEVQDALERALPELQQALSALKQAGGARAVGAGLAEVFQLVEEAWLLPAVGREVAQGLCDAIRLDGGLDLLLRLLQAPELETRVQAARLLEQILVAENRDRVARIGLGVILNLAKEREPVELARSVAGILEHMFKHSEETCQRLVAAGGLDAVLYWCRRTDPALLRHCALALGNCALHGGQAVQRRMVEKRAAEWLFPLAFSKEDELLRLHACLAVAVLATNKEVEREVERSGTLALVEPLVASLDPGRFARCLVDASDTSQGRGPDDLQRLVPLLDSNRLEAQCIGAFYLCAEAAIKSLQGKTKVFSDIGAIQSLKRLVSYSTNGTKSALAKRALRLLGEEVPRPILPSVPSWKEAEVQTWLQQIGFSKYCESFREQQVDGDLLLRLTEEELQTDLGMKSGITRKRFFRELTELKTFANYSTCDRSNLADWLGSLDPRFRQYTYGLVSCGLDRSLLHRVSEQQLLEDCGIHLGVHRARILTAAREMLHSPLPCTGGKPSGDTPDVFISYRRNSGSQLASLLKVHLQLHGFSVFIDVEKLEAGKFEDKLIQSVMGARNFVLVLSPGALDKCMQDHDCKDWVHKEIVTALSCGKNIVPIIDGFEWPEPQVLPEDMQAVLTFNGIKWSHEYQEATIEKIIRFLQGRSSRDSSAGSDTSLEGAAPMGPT

Turning to `CC(C)(C)OC(=O)c1ncn2c1[C@@H]1CCCN1C(=O)c1c(Br)cccc1-2`, the nuclear beta-catenin stimulation is 4% (inactive) in experiment [1] (at 10 µM) and 2.4% in experiment [1] (stimulation, at 2 µM). Moreover, the insulin secretion stimulation in experiment [2] was -0.65% (inactive). The viability decrease in [3] is 13.7% (inactive). In experiment [4], the tube area decrease was 2% (inactive). In addition, the GLP1 secretion stimulation in [5] is -0.4% (inactive). The inhibition of viability in experiment [6] is 26.5% (inactive). For the same compound, the viability decrease (inhibition) is -7.5% (inactive) in experiment [7] and 7.7% (inactive) in [8]. Besides, the fold change in experiment [9] (stronger effect = lower value, cell number ratio, induced over uninduced) is 0.898 (inactive); in [9] (setting [19]), 1.56. The cell count in [9] (setting [20]) turned out to be 6920; in [9] (setting [21]), 7710. Moreover, the z-score in experiment [10] was -0.115 (inactive).
Turning to `C#C[C@]1(O)C=C[C@H]2[C@@H]3CCC4=CC(=O)CC[C@@H]4[C@H]3CC[C@@]21CC`, the nuclear beta-catenin stimulation in [1] (at 10 µM) is 0.9% (inactive); in [1] (stimulation, at 2 µM), -1%. The insulin secretion stimulation in experiment [2] was -0.7% (inactive). In experiment [3], the viability decrease was 7.4% (inactive). In addition, in experiment [4], the tube area decrease is -2.3% (inactive). For the same compound, the GLP1 secretion stimulation in experiment [5] was 3.4% (inactive). The inhibition of viability in experiment [6] is 32.2% (inactive). Moreover, the viability decrease (inhibition) in experiment [7] is -18.5% (inactive); in experiment [8], -11.8% (inactive).
Usually viability stands for a read-out of living cells in per cent, often relative to untreated cells. On to `COc1ccc(CN2CCNCC2)c(OC)c1OC`, for which, in experiment [11], the survival is 5.83 (inactive). In experiment [12], the parasite load remaining was 122% (inactive) and 71.5% (inactive). In experiment [12], the viability is 118% and 81.2%. Besides, the nuclear beta-catenin stimulation in [1] (at 10 µM) is 0.8% (inactive); in experiment [1] (stimulation, at 2 µM) it was 1.1%. For the same compound, the insulin secretion stimulation in experiment [2] was -0.9% (inactive). Also, the viability decrease in experiment [3] is 14.1% (inactive). Further, in experiment [4], the tube area decrease was 8.8% (inactive). Besides, the GLP1 secretion stimulation in [5] was 0% (inactive). Further, the inhibition of viability in experiment [6] is 19.3% (inactive). Also, the viability decrease (inhibition) in [7] was -6.6% (inactive); in [8], 1.5% (inactive). Moreover, the red/green cell ratio (normalised) in experiment [13] was 0.94 (inactive). Further, the figures for the normalised cell number in experiment [13] (setting [22]) and in experiment [13] (setting [23]) were 1.11 and 1.05, respectively. Further, the fold change in experiment [9] (stronger effect = lower value) is 0.892 (inactive); in experiment [9] (setting [19]) it was 1.29. Also, the cell count in [9] (setting [20]) was found to be 9020; in experiment [9] (setting [21]) it was 10100. The z-score in experiment [14] (setting [24]) was 0.315 (inactive); in experiment [14] (setting [25]) it was 0.274. The remaining NAD in experiment [15] was 10 nM (inactive).
Turning to `O=C(O)Cc1ccccc1`, the parasite load remaining in experiment [12] was 25.8% (inactive) and 52.8% (inactive). Moreover, the viability in experiment [12] is 91.1% and 112%. Besides, the nuclear beta-catenin stimulation in [1] (at 10 µM) was 0.2% (inactive); in experiment [1] (stimulation, at 2 µM), 0.3%. Also, in [2], the insulin secretion stimulation is -1.1% (inactive). Further, the viability decrease in experiment [3] is -0.05% (inactive). Also, the tube area decrease in experiment [4] is -39.3% (inactive). Also, the GLP1 secretion stimulation in experiment [5] is -0.3% (inactive). Further, the inhibition of viability in experiment [6] was -9.8% (inactive). For the same compound, the viability decrease (inhibition) in experiment [7] is 8.6% (inactive); in [8], 0.45% (inactive). Also, the red/green cell ratio (normalised) in experiment [13] was 0.91 (inactive). Also, the normalised cell number worked out at 1.01 in experiment [13] (setting [22]) and 0.92 in experiment [13] (setting [23]). In addition, the fold change in experiment [9] (stronger effect = lower value) is 0.869 (inactive) and 0.823 (inactive); in experiment [9] (setting [19]) it was 4.43 and 1.17. The cell count in [9] (setting [20]) is 10700 and 9120; in experiment [9] (setting [21]), 12300 and 11100. For the same compound, the z-score in [14] (setting [24]) was 0.496 (inactive); in experiment [14] (setting [25]), 0.0978; in experiment [10], 0.455 (inactive). Moreover, in experiment [15], the remaining NAD was 10 nM (inactive).
The inhibition is the relative decrease from the control value, in per cent. Broadly, the remaining activity is the signal under treatment as a percentage of the control signal. Turning to `CC(=O)[C@H]1CC[C@H]2[C@@H]3CC[C@H]4C[C@H](O)CC[C@]4(C)[C@H]3C(=O)C[C@]12C`, in experiment [11], the survival is 20.1 (inactive). Moreover, the parasite load remaining in experiment [12] is 70.8% (inactive). The viability in [12] is 72.4%. Further, the inhibition in experiment [16] was -1% (inactive). Also, the fluorescence ratio (interference) in experiment [17] is 1 (inactive). Also, the nuclear beta-catenin stimulation in experiment [1] (at 10 µM) was 0.5% (inactive); in experiment [1] (stimulation, at 2 µM), -0.7%. The insulin secretion stimulation in experiment [2] was 3.1% (inactive). In addition, in experiment [3], the viability decrease was 28% (inactive). The tube area decrease in experiment [4] is -23.1% (inactive). The GLP1 secretion stimulation in experiment [5] was -1.7% (inactive). In addition, the inhibition of viability in experiment [6] was 41.1% (inactive). Also, the values for the viability decrease (inhibition) in [7] and in experiment [8] were 67.8% (active) and 19.9% (inactive), respectively. Also, in experiment [18], the remaining activity was 112% (inactive). Besides, the fold change in experiment [9] (stronger effect = lower value) is 1.12 (inactive) and 0.844 (inactive); in experiment [9] (setting [19]), 0.8 and 0.773. The cell count in experiment [9] (setting [20]) was 11000 and 8700; in [9] (setting [21]) it was 9770 and 10300. The z-score in experiment [14] (setting [24]) is 0.566 (inactive); in [14] (setting [25]) it was 0.0524; in experiment [10], -0.315 (inactive).
